About 7,900 targets were measured; listed, in parts, are those with a hit and a random draw of the rest. About 0.6% of all pairs of compound and target were hits.
compound: c1cn2cc(-c3ccc4cn[nH]c4c3)nc(Nc3ccc(N4CCOCC4)cc3)c2n1 [entospletinib]; assay: log2 fold change, soluble protein after heating vs DMSO (PISA); higher = thermal stabilisation; K562 cells, 10 uM, 30 min; active = over 0.2 and 3.5 SD of the protein, either way, in both replicates (recomputed)
In short: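 For each measurement, 10 μM compound was applied for 30 min to K562 cells at 2×10^6 cells/mL. Aliquots were heated for 3 min across 48°C-58°C, pooled, and extracted in PBS with 0.5% NP-40 at 4°C; the supernatant after 21,000xg for 90 min was soluble protein. This was quantified by TMTpro 16plex LC-MS/MS with channel sums equalised, and thermal stability was reported relative to control samples from duplicates, on a log2 fold-change scale.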

Sequence of UniProt Q8NCF5 (Q8NCF5 whole entry, looked up): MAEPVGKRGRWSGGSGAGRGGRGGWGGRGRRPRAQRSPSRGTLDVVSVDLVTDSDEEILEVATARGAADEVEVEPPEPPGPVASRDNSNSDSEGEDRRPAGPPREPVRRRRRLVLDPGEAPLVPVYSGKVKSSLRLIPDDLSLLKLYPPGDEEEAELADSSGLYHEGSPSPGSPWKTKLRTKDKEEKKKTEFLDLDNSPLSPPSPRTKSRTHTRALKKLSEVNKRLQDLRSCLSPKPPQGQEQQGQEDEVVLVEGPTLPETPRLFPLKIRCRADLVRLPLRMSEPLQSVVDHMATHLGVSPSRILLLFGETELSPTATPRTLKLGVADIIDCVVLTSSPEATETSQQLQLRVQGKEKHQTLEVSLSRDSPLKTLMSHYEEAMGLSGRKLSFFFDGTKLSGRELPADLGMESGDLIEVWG
Sequence of UniProt Q8WVJ2 (Q8WVJ2 whole entry, looked up): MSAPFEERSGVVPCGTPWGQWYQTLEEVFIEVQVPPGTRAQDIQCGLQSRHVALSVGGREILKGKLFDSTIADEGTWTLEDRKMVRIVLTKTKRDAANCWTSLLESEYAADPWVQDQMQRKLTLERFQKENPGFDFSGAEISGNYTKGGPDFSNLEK
Sequence of UniProt Q08J23 (Q08J23 whole entry, looked up): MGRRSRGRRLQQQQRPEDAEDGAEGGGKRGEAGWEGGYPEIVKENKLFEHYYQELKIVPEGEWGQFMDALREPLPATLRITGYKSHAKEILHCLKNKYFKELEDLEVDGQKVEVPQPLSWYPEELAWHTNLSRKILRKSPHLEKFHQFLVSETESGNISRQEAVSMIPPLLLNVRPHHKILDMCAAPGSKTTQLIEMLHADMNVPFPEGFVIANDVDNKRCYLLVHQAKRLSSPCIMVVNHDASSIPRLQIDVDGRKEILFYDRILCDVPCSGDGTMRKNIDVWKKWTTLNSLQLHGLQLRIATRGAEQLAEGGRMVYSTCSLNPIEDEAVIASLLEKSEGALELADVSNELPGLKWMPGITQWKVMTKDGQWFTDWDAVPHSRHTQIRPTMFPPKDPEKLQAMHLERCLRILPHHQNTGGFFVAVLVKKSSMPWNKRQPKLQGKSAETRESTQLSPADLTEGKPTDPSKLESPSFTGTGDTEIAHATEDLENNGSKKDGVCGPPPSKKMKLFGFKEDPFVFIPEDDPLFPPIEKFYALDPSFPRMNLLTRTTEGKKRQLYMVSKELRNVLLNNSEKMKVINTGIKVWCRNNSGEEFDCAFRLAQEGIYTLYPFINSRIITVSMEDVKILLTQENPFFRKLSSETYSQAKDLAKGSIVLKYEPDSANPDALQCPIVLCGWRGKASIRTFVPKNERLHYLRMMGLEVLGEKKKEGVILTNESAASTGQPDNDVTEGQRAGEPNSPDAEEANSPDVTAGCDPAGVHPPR
Sequence of UniProt P68402 (P68402 whole entry, looked up): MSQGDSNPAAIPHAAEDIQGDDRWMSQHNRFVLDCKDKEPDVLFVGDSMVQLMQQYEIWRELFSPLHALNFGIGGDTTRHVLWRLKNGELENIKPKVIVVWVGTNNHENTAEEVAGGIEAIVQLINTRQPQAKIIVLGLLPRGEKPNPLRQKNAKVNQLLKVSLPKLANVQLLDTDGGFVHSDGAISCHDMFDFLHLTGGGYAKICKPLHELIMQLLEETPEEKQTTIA
Sequence of UniProt Q15738 (Q15738 whole entry, looked up): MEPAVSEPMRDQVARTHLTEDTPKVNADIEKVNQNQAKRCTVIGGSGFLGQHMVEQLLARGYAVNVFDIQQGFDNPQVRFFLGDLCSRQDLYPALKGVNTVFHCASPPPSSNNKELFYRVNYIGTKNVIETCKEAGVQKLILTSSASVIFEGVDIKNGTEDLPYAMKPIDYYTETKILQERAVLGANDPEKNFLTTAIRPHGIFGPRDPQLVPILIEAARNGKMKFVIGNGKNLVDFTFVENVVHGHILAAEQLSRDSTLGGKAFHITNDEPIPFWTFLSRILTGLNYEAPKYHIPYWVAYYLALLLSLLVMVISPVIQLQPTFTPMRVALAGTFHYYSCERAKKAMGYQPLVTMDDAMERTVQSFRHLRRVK
Sequence of UniProt Q13952 (Q13952 whole entry, looked up): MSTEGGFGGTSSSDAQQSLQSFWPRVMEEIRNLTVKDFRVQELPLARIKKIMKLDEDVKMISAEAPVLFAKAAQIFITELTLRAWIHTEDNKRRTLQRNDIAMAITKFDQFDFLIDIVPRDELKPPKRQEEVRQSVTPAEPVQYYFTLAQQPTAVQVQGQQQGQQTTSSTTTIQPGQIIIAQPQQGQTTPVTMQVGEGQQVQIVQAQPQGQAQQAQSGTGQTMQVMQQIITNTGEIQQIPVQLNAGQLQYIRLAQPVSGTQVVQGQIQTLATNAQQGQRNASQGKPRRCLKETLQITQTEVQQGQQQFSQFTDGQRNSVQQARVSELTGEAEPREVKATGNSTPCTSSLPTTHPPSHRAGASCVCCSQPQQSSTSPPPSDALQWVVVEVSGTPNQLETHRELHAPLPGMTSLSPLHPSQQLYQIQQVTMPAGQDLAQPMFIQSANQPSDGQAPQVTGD
Sequence of UniProt Q8WX92 (Q8WX92 whole entry, looked up): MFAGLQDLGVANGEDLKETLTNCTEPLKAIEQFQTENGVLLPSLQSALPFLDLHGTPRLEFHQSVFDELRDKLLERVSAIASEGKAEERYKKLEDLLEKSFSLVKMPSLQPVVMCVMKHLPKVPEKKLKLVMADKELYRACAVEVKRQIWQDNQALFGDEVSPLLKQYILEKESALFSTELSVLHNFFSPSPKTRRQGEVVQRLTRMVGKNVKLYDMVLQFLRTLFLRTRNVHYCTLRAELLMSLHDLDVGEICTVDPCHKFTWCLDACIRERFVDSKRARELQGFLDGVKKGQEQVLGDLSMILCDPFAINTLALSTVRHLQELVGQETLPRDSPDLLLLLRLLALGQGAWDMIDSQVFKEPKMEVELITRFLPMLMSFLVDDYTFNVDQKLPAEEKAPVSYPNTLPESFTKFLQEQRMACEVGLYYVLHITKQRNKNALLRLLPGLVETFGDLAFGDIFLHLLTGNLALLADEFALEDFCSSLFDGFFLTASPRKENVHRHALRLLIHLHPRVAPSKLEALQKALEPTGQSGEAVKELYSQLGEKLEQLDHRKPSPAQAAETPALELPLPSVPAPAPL
Sequence of UniProt Q9UBD5 (Q9UBD5 whole entry, looked up): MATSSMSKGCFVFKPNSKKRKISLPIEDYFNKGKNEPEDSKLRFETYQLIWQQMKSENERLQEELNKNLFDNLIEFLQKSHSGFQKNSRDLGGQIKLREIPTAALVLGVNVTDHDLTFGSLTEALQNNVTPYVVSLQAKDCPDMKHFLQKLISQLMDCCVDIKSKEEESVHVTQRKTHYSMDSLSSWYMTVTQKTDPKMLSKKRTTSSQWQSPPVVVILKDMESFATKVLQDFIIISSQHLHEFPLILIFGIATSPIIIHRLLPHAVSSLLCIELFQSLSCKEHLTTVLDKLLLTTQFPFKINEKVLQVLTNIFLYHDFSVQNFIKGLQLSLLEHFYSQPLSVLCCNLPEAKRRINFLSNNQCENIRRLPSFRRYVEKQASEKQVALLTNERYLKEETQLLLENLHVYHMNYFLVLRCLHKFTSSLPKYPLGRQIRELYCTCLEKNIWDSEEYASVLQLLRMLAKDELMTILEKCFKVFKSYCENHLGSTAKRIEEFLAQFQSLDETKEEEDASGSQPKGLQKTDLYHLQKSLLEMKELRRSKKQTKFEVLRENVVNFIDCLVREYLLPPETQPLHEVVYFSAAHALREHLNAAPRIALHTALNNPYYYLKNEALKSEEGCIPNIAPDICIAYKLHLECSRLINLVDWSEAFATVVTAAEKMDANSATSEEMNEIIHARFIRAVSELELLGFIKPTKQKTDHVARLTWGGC
Sequence of UniProt P46087 (P46087 whole entry, looked up): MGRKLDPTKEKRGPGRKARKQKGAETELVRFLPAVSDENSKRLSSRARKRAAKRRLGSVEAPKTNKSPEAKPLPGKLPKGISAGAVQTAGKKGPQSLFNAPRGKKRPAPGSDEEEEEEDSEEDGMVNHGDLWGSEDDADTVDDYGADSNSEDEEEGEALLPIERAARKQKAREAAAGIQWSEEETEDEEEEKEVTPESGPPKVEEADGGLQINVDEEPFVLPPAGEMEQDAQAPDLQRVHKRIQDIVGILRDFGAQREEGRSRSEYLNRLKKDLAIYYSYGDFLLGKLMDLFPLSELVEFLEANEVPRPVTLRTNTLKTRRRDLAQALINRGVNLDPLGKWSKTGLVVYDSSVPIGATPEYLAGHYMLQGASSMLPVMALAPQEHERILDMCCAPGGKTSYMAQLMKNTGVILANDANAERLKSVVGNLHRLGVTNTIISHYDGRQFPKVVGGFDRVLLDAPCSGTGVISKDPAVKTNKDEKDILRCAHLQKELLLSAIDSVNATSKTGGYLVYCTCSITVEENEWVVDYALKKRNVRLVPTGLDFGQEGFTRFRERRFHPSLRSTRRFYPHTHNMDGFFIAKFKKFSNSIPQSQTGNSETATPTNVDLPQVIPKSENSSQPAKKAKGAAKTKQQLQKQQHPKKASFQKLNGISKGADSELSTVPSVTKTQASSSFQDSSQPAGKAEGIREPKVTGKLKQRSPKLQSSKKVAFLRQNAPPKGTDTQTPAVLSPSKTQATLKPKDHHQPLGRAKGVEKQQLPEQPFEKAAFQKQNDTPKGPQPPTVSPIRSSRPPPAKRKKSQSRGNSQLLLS
Sequence of UniProt Q5TFE4 (Q5TFE4 whole entry, looked up): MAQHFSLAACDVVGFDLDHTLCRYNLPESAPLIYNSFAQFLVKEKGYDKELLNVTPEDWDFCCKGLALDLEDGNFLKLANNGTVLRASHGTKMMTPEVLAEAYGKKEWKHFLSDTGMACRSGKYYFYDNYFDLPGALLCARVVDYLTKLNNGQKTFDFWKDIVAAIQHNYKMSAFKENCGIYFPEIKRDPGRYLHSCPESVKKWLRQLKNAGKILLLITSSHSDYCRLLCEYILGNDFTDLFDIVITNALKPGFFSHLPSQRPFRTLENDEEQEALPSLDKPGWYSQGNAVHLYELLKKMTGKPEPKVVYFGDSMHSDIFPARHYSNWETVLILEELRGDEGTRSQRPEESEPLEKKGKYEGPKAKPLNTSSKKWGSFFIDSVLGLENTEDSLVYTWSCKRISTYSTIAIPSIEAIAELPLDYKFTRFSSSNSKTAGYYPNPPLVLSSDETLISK

log2 fold change, inactive:
OXA1L (UniProt Q15070) -0.014
NSDHL (UniProt Q15738) -0.05
NPC1L1 (UniProt Q9UHC9) -0.007
NEDD4 isoform 4 (UniProt P46934) -0.007
NUDT21 (UniProt O43809) 0.016
MRPL34 (UniProt Q9BQ48) 0.047
MXRA7 (UniProt P84157) -0.008
NUDCD2 (UniProt Q8WVJ2) -0.005
NIPSNAP2 (UniProt O75323) 0.092
NA, A0A494C071 -0.105
NMT1 (UniProt P30419) 0.04
PAFAH1B2 (UniProt P68402) 0.022
NOP2 isoform 4 (UniProt P46087) 0.147
OXSM (UniProt Q9NWU1) -0.023
NFATC2IP (UniProt Q8NCF5) -0.054
NFYC (UniProt Q13952) 0.033
NAP1L1 (UniProt B7Z9C2) -0.081
ORC3 (UniProt Q9UBD5) -0.144
OPHN1 (UniProt O60890) -0.014
NEU1 (UniProt Q99519) -0.025
NT5DC1 (UniProt Q5TFE4) 0.039
NSUN2 (UniProt Q08J23) 0.011
MRPS21 (UniProt P82921) -0.031
NOSIP (UniProt Q9Y314) -0.146
MRPS2 (UniProt Q9Y399) 0.059
NMRAL1 (UniProt Q9HBL8) 0.135
NECTIN2 (UniProt Q92692) -0.016
NDUFAF6 (UniProt Q330K2) -0.121
MRFAP1 (UniProt Q9Y605) 0.005
MYSM1 (UniProt Q5VVJ2) 0.141
NELFB isoform 2 (UniProt Q8WX92) -0.039
NOL7 (UniProt Q9UMY1) 0.033
NNT (UniProt Q13423) -0.042
MRPS27 isoform 2 (UniProt Q92552) -0.029
